High-throughput results deposited in PubChem BioAssay by National Center for Advancing Translational Sciences (NCATS).
HCV inh – qHTS Assay for Inhibitors of Hepatitis C Virus (HCV); Huh7.5.1 HCVcc-Cre infection, luciferase reporter, 44 h; Potency, µM (highest dose often 41.8 µM), for inactives: top-dose activity change, negative = inhibition, actives largely listed as inhibitors; 340,000 tested, 3.4% active; active = well fitted inhibition curve with a large enough effect; inconclusive = small, poorly fitted or top-dose-only effect, or another doubt; inactive = no such curve, though single readings can be large or run the other way; note: potency is the fitted concentration of half-maximal effect
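After 44 h co-culture of compound, cells and HCVcc-Cre (~0.5 moi), substrate is added for 15 min at room temperature and luciferase measured over 15 sec. Cells were seeded at 1,000/well and pre-cultured 4 h.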
FMDV antiviral – High Throughput Screening for Foot and Mouth Disease Virus Antivirals; FMDV antiviral cell-based qHTS; Potency, µM (titrated, usually from 57.9 µM), inactives show at the highest dose activity change, negative = inhibition, most hits filed as inhibitors; 410,000 tested, 1.2% active; AID 1159524, 2015; calls by dose curve; tested in HEK293T cells; note: read-out not given here; potency is the fitted concentration of half-maximal effect; nearly all actives have a fitted effect of over 45% in size
HCMV antiviral – qHTS Assay for inhibitors of the human cytomegalovirus (HCMV); activity change, negative = inhibition, % at 57.5 µM; 410,000 tested, 4.5% active; AID 1259415, 2018; HFF cells, HCMV-luciferase reporter, 72 h; stronger effect = lower value; in the data active = activity change below about -60%; inconclusive = no clear call, values can overlap the other calls; inactive = above about -39%
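Compounds were evaluated in HFFs infected with an HCMV luciferase reporter virus (MOI 1 PFU/cell). Luciferase in lysates collected 72 h post infection served as the replication measure.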
LASV entry inh – qHTS for Inhibitors of binding or entry into cells for Lassa Virus. Lassa virus pseudotype entry inhibition, cell reporter. Potency, µM (doses to about 37.9 µM), without a hit: at the highest dose activity change, negative = inhibition, hits mostly inhibitors. 300,000 tested, 1.2% active; calls by dose curve; tested in HEK293 cells; note: potency is the fitted concentration of half-maximal effect; nearly all actives have a fitted effect of over 50% in size
MARV entry inh – qHTS for inhibitors of binding or entry into cells for Marburg Virus. AID 540276, 2011. Marburg virus pseudotyped entry inhibition, cell reporter. Potency, µM (series often up to 37.8 µM), for inactives: at the top dose activity change, negative = inhibition, most hits filed as inhibitors. 300,000 tested, 1.8% active; calls by dose curve; tested in HEK293 cells; note: potency is the fitted concentration of half-maximal effect
The depositor's hits bear a star; ? = inconclusive; . = no result given; [ ] = dose if it differs, or a comment. In the library only some 7.9% were active in any assay of this set; here they are far more common. % is set by controls: 0 for no effect and ±100 for the full control effect.

SMILES	HCV inh	FMDV antiviral	HCMV antiviral	LASV entry inh	MARV entry inh
CC(C)CCNC(=O)c1ccc(NC(=O)N2CCCCc3ccccc32)cc1	.	-14%	5	.	?
COc1ccc2nc(N(Cc3cccnc3)C(=O)c3ccco3)sc2c1	.	35%	54	2%[46.1 µM]	.
O=[N+]([O-])c1ccc(/C=N/NC(=S)Nc2ccccc2)o1	-10%	-4%	-26	14%	24%
O=c1nc(-c2ccccc2)c2cc(SC(F)F)ccc2[nH]1	-8%	-22%	-24	-12%	1%
Nc1nc(=S)ss1	-2%	-21%	-11	4%[46.1 µM]	-15%[46.1 µM]
CCOCCCNC(=O)C(c1ccc(C)cc1)N(Cc1cccs1)C(=O)c1ccc(NC(C)=O)cc1 (configuration not stated)	.	-22%	-26	?	?
COc1cccc(NC(=O)C2CCN(c3nc4ccccc4nc3C(F)(F)F)CC2)c1	.	0%	-16	?	.
CCCCN(C(=O)c1cc2ccccc2o1)c1c(N)n(CCCC)c(=O)[nH]c1=O	-11%	10%	-33	.	.
CCOc1ccc(NC(=O)C2CCN(S(=O)(=O)c3c(C)noc3/C=C/c3ccco3)CC2)cc1	.	-27%	-78*	5%[46.1 µM]	?
COC(=O)c1ccc(NC(=O)Nc2ccc3c(c2)nc(C)n3C)cc1	-26%	16%	?	18%[46.1 µM]	?
CN(C(=O)c1cccc(Nc2ccc(-c3ccc4c(c3)OCCO4)nn2)c1)C1CCCCC1	?	-54%	-93*	14µM*	?
Cc1cccc(NC(=O)c2sc3nc4c(cc3c2N)CCCCCC4)c1C	.	-25%	-82*	-28%[46.1 µM]	?
O=S(=O)(c1cccs1)N1CCN(CC(O)COc2cc(Cl)ccc2Cl)CC1 (configuration not stated)	?	?	-61*	?	?
Cc1ccc(NC2=Nc3ccccc3N3C2=Nc2c(c(C)nn2-c2ccccc2)C3c2ccc(O)c(O)c2)cc1 (configuration not stated)	-72%	0%	-64*	?	?
O=S(=O)(Cc1ccc(Cl)cc1)Nc1ccc(Cl)cn1	18%	3%	-101*	10%	?
Cc1noc(/C=C/c2ccccc2F)c1S(=O)(=O)N1CCC(C(=O)NCc2ccco2)CC1	.	2%	-13	3%[46.1 µM]	.
O=[N+]([O-])c1nn(-c2ccc3c(c2)OCCO3)n(O)c1=NC1CCN(Cc2ccccc2)CC1	?	4%	-35	.	.
CCc1c(C#N)sc(C(N)=O)c1CC	13%	-19%	-74*	23%	20%[46.1 µM]
Cc1ccc(NC(c2cccc(Cl)c2)c2nnc(-c3ccccc3)o2)cc1F (configuration not stated)	.	11%	11	2%[46.1 µM]	?
Cc1ccc(-n2ncc3c2CCCC3NC(=O)c2ocnc2C)cc1C (configuration not stated)	?	?	-89*	?	?
Cc1cc(=O)[nH]c(N/N=C/c2ccccn2)n1	1µM*	51%	-100*	7.1µM*	2.6µM*
COc1ccc(-c2cc(C(F)F)n3ncc(C(=O)N4CCc5ccccc5C4)c3n2)cc1	?	?	1	?	?
COc1ccc([N+](=O)[O-])cc1NC(=O)CSCc1ccc(Br)cc1	?	-29%	15	19%	1%
COc1cccc(NC(=O)c2ccc(-c3nc(COc4ccccc4)c(C)o3)cc2)c1	.	?	-66*	1%[46.1 µM]	.
Cc1ccccc1C(=O)N1CCC(C(=O)N(C)CC(=O)Nc2cccc(F)c2)CC1	-1%	39%	9	-13%[46.1 µM]	6%[46.1 µM]
SMILES	HCV inh	FMDV antiviral	HCMV antiviral	LASV entry inh	MARV entry inh
CCC(=Nc1ccc2c(c1)CCC2)c1c(O)n(C2CCCCC2)c(=O)[nH]c1=O	1%	-5%	-85*	?	0%
Cc1c(Cl)cccc1NC(=O)N1CCCC1	-22%	-5%	-19	19%	27%[46.1 µM]
O=C(COc1ccc([N+](=O)[O-])cc1)Nc1nc(-c2ccccn2)cs1	10µM*	-11%	-71*	?	?
COc1cc(OC)c(OC)cc1/C=N/NC(=O)c1cc(-c2cccn2C)n[nH]1	10%	-1%	3	-6%	-9%
COc1ccc(OC)c(NS(=O)(=O)c2ccc3[nH]c4c(c3c2)CCCCC4)c1	.	-11%	-14	-18%[46.1 µM]	.
CCOC(=O)c1c(NC(=O)C(c2ccccc2)c2ccccc2)sc2c1C1CCN2CC1	?	-18%	-65*	?	-76%
Oc1c(I)cc(Cl)c2cccnc12	?	-29%	31	-15%	24%
CCOC(=O)c1ccc2c(c1)nc(COc1ccccc1C#N)n2CC	-1%	.	.	.	.
Cc1nc2nc(-c3cccs3)cn2nc1C	8%	1%	150	10µM*	?
O=C(NC1CC1)c1cccc(S(=O)(=O)N2CCOCC2)c1	20%	0%	0	.	.
CN(C(=O)CN1CCN(c2cc(-c3ccc(-c4ccccc4)cc3)ncn2)CC1)c1ccccc1	.	22µM*	-67*	.	.
COc1ccc(-c2[nH]c(-c3cc(OC)c4c(c3)OCO4)nc2-c2ccccc2)cc1	?	-3%	-71*	?	?
Cc1ccc(OCCCCn2c(CO)nc3ccccc32)cc1	-13%	0%	-65*	-1%[46.1 µM]	?
CCOc1ccccc1NC(=O)C(OC(=O)c1ccc(N(C)C)cc1)c1ccccc1 (configuration not stated)	11µM*	-16%	-32	?	?
Brc1ccc(/C=N/Nc2nc3ccccc3o2)cc1	-15%	54%	-9	.	.
COC(=O)c1c(C)nc2ccccc2c1-c1ccccc1	?	0%	-1	14%	6%
CC(/C=C/c1ccccc1)=N/NC(=O)c1cnccn1	-2%	25%	-1	13%	19%[46.1 µM]
Cc1ccc(S(=O)(=O)Nc2cccnc2)cc1	-1%	12%	3	3%	-10%
CC(C)=CCC/C(C)=C/CO/N=C1\C[C@@H](O)[C@@H](O)[C@@H]2[C@@H]3C(=O)N(c4cccc(Oc5ccccc5)c4)C(=O)[C@@H]3CC[C@@H]12	.	.	.	.	26%[14.2 µM]
